Bioassay records from PubChem.
A selection: hits, their analogues and other compounds. The true share with any hit is near 19%.
ELG1 repair inh: blocks ELG1-dependent DNA repair in HEK293T cells. Potency, µM (top dose mostly 46.1 µM), for the others: at the top dose activity change, negative = inhibition, hits mostly inhibitors. HEK293T ELG1-luciferase reporter, luminescence, 16 h; DNA damage induced by 5-fluorouridine. 330,000 tested, 2.3% active; also: potency is read from the fitted curve at half-maximal effect; nearly all actives have a fitted effect of over 55% in size
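Reporter activity after DNA damage by 5-fluorouridine is monitored. Compound-treated cells incubate 16 hr at 37 °C, then ONE-Glo is added for 30 min before luminescence reading.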
TDP1 inh: inhibitors of human tyrosyl-DNA phosphodiesterase TDP1. Potency, µM (series often up to 130 µM), without a hit: top-dose activity change, negative = inhibition, actives largely listed as inhibitors. Q9NUW8. recombinant TDP1, AlphaScreen DNA substrate cleavage. 350,000 tested, 0.28% active. AID 485290; also: potency is read from the fitted curve at half-maximal effect; nearly all actives have a fitted effect of over 40% in size
Target sequence (Q9NUW8 whole entry, looked up): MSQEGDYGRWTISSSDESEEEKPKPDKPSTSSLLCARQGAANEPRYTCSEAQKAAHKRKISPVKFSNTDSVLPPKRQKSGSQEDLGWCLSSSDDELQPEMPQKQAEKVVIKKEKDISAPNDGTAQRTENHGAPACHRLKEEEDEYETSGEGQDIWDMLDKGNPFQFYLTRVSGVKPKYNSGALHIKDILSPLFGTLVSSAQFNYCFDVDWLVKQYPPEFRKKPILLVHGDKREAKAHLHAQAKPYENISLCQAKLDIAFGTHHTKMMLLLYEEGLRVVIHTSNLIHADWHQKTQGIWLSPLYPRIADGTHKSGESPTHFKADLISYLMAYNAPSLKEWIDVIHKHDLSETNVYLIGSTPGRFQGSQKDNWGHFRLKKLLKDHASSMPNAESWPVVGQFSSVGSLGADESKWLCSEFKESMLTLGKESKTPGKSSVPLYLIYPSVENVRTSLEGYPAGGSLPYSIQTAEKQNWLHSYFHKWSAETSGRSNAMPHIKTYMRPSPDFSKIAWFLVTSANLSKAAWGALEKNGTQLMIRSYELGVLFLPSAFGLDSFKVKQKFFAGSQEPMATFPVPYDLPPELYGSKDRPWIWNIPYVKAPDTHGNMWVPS
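Steps: enzyme plus compound, 15 min RT; add biotin/phosphotyrosine-FITC oligonucleotide (15 nM final), react 5 min; add donor/acceptor beads (10 ug/ml final), 10 min; read AlphaScreen. Tdp1 at 1 nM final.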
Giardia kill: kills Giardia lamblia; 340,000 tested, 0.15% active; Giardia lamblia trophozoite viability; activity change, % at 7.66 µM, hits read low; in the data active = activity change below about -80%; inconclusive = between about -30% and that limit;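 also: parasites exposed to compound for two days anaerobically before the ATP read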
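Anaerobic 48 hrs incubation at 37 deg C of 100 trophozoites/well with test compounds; ATPLite 1-Step luminescence, 15-30 min RT, reports cellular ATP as viability.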
IL-1B inflam inh: inhibitors of inflammasome signaling (IL-1 beta secretion). THP-1 LPS/ATP IL-1B secretion, AlphaLISA, 16 h; stronger effect = lower value. activity change, % at 57.5 µM. 360,000 tested, 4.7% active; in the data active = activity change below about -50%; inconclusive = mostly about -30% to -49%
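THP-1 cells pretreated 1 hr with compounds (up to 57.5 uM final), then stimulated with LPS (250 ng/mL final) plus ATP (1.25 mM final); secreted IL-1B measured by AlphaLISA after 16 hr, decreased signal indicating inhibition.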
DT40 TDP1 CPT: growth inhibition of DT40 Tdp1-/-;hTDP1 cells with camptothecin (screen for TDP1 inhibitors); chicken DT40 Tdp1-/-;hTDP1 cells + 20 nM CPT, ATP luminescence, 48 h; 420,000 tested, 12% active; Potency, µM (highest dose often 46.2 µM), inactives show top-dose activity change, negative = growth inhibition, most hits filed as inhibitors; AID 686979; also: potency is read from the fitted curve at half-maximal effect; nearly all actives have a fitted effect of over 55% in size
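Cell growth measured by CellTiter-Glo luminescence after a minimum 48 h, 37 C compound exposure with 20 nM CPT in Tdp1-knockout DT40 cells stably expressing hTDP1, seeded 400/well; qHTS titration format.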
TDP1 cell noCPT: qHTS for Inhibitors of human tyrosyl-DNA phosphodiesterase 1 (TDP1): qHTS in cells in absence of CPT; Potency, µM (doses to about 46.2 µM), for the others: at the top dose activity change, negative = growth inhibition, actives largely listed as inhibitors; DT40 Tdp1-/- hTDP1 cells, no CPT, ATP luminescence, 48 h; 420,000 tested, 15% active; also: potency is read from the fitted curve at half-maximal effect; nearly all actives have a fitted effect of over 55% in size
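Luminescent ATP content (CellTiter-Glo) served as the growth readout. Knockout chicken DT40 cells expressing human TDP1 were exposed to compounds without camptothecin for a minimum 48 hr at 37 °C.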
Active calls of the source: *; ? = inconclusive; nt = no result shown; [ ] = remark or other dose. Unless noted, calls follow the shape of the dose curve; as a rule, active = well fitted curve in the direction sought with a large enough effect; inconclusive = small, poorly fitted or top-dose-only effect, or another doubt; inactive = no such curve, though single readings can be large; an effect the other way counts as inactive or inconclusive. % is scaled to controls: 0 for no effect and ±100 for the full control effect.

SMILES | ELG1 repair inh | TDP1 inh | Giardia kill | IL-1B inflam inh | DT40 TDP1 CPT | TDP1 cell noCPT
CN(C)CCNC(=O)/C=C/c1cn(-c2ccccc2)nc1-c1cc2ccccc2oc1=O | -12% | 2% | -23 | 8 | -11% | 17%
O=C(Nc1cc(C(F)(F)F)ccc1N1CCCCC1)c1ccc(Br)o1 | 8% | -8% | 0 | -4 | 18µM* | ?
CN(C)c1ccc(Nc2ncnc3ccc(Br)cc23)cc1 | 8.2µM* | nt | 15 | -10 | ? | ?
COc1ccc(-c2nnc(NC(=O)c3cccs3)s2)c(OC)c1 | ? | -5% | -26 | 0 | 16µM* | 29µM*
CCC(=O)N1CCN(c2ccc(NC(=O)COc3ccc(CC)cc3)cc2)CC1 | -15% | -1% | 17 | -9 | -19% | 21µM*
O=C(Nc1cccc(F)c1)c1cccc(S(=O)(=O)N2CCOCC2)c1 | ? | 5% | 4 | 0 | -27% | ?
O=C(Nc1cccc(C(=O)Nc2ccc(Br)cc2)c1)c1ccccc1 | ? | nt | 7 | -5 | ? | 12µM*
Cc1ccc(Nc2ncc(C(=O)NCCCN3CCN(C)CC3)c3ccccc23)cc1Cl | 0% | 4% | -5 | -78* | ? | ?
CCCc1nc(SCc2ccccn2)c2c(=O)n(C)c(=O)n(C)c2n1 | ? | 2% | -10 | 58 | ? | ?
COc1c(Cl)cc(C(=O)NCc2ccco2)cc1Cl | ? | nt | -10 | -27 | 26% | -3%
COc1ccc(-c2nc3c(C#N)c[nH]n3c2NC2CCCCC2)cc1 | nt | 3% | nt | nt | 16µM* | 16µM*
Cc1nn(Cc2ccccc2)c2sc(C(=O)N3CCN(Cc4ccc5c(c4)OCO5)CC3)cc12 | nt | 6% | 34 | ? | 16µM* | ?
O=C(NC1CCS(=O)(=O)C1)c1ccc(S(=O)(=O)N2CCCCC2)cc1 (stereo unspecified) | -9% | 6% | 3 | 6 | 1% | 3%
CCCCn1nc(NC(=O)CCC)c2cc3cc(OC)ccc3nc21 | 13% | nt | -6 | 32 | -24% | ?
CCN(CCCNC(=O)c1cc2cc3cc(OC)ccc3nc2s1)c1cccc(C)c1 | nt | 8% | nt | nt | -26% | ?
CCOC(=O)c1c(NC(=O)CSc2ncnc3[nH]ncc23)sc2c1CCC(C)C2 (stereo unspecified) | ? | 5% | 11 | -5 | -29% | ?
Cc1ccc(C(=O)Nc2ccc(Nc3ccccc3)cc2)cc1Br | nt | nt | -15 | nt | 6.5µM* | 4.1µM*
Fc1ccc(-c2csc(=Nc3cccc(C(F)(F)F)c3)n2Cc2ccc3c(c2)OCO3)cc1 | nt | 3% | nt | nt | 13µM* | 13µM*
NC1=Nc2cccc3cccc1c23 | 2% | 7% | -4 | -65* | ? | 16µM*
O=C1C2C3c4ccccc4C(c4ccccc43)[C@@H]2C(=O)N1c1cccnc1 (stereo partly specified) | ? | 1% | 2 | -5 | ? | 23µM*
CCOC(=O)c1c(C)[nH]c(C(=O)OC)c1CCC(=O)OC | 3% | 12% | 4 | -1 | ? | ?
CC(=O)c1cccc(NC(=O)C2CCCN2S(=O)(=O)c2ccccc2C(F)(F)F)c1 (stereo unspecified) | nt | nt | nt | 3 | -1% | -7%
COc1ccc2c(C)cc(N3CCCCCC3)nc2c1 | 3% | -14% | 9 | -67* | ? | ?
O=C(CCN1CCCCO1)N1CCCC(Nc2ccc(F)cc2)C1 (stereo unspecified) | -3% | 2%[56.1 µM] | 2 | -6 | 11% | -4%
CCC1CCC(C(=O)NC(C(=O)NCCN(CC(C)C)CC(C)C)C(C)C)CC1 (stereo unspecified) | nt | 6% | nt | nt | -1% | 6%
SMILES | ELG1 repair inh | TDP1 inh | Giardia kill | IL-1B inflam inh | DT40 TDP1 CPT | TDP1 cell noCPT
CCCCCNC(=O)C(c1cccc2ccccc12)n1c(=O)c(-c2ccco2)nc2ccccc21 (stereo unspecified) | nt | nt | nt | 1 | ? | ?
COC(=O)[C@@]1(Cc2ccc(OC)cc2)[C@H]2c3cc(C(=O)N4CCCC4)n(CCn4cc([N+](=O)[O-])nc4C)c3C[C@H]2CN1C(=O)c1ccccc1 | 23% | 1% | -83* | 0 | 1% | -5%
Cc1cc(C)n(CC(=O)Nc2cc(F)ccc2F)c(=O)c1C#N | nt | 6% | nt | nt | nt | nt
CCOC(=O)c1c(C)[nH]c(CCC(=O)NCc2ccccc2C)c1C | nt | 8% | nt | nt | ? | 13µM*
Cc1c(Cc2ccccc2)c(=O)oc2c(CN(C)C)c(O)c(Cl)cc12 | 2% | -5% | -6 | 18 | ? | 16µM*
CCOc1ccccc1NC(=O)CN1c2ccccc2S(=O)(=O)c2ccccc21 | nt | 1% | nt | nt | 26µM* | ?
Cc1ccc(CN=c2c([N+](=O)[O-])nn(-c3cccc(C)c3)n2O)cc1 | ? | -3% | -83* | 0 | ? | -17%
O=C(c1ccccc1F)N1CCN(c2cccc(C(F)(F)F)c2)CC1 | 2% | 4% | -8 | -23 | ? | 16µM*
CNc1c(Br)cc(C(O)C2=CCc3ccccc32)cc1Br (stereo unspecified) | nt | nt | nt | nt | 8.9µM* | 4.5µM*
C[C@@H](C(=O)NCCc1ccc(F)cc1)N1C(=O)N2CCc3c([nH]c4ccccc34)[C@@]2(C)C1=O | ? | nt | 0 | -9 | 12µM* | 12µM*
Cn1cc(-c2cc3n(n2)CCC(=O)N3CCCC(=O)Nc2ccc(Cl)cc2)c2ccccc21 | nt | 11% | nt | nt | ? | ?
CC(C)(C)NC(=O)Cn1nnc(-c2ccc(OCc3c(F)cccc3Cl)cc2)n1 | ? | 4% | 10 | ? | ? | ?
Cc1ccc(N(CC(=O)NCCSc2ccccc2)S(=O)(=O)c2ccc(F)cc2)cc1 | nt | -3%[12.3 µM] | nt | nt | ? | 9.2µM*
CCOc1cc(C(=O)NCCCNC(=O)c2cc(OCC)c(OCC)c(OCC)c2)cc(OCC)c1OCC | nt | nt | 19 | 44 | -25% | -24%
CCOc1ccc(CCNS(=O)(=O)c2cccc3nsnc23)cc1OCC | 4% | 7% | 2 | -4 | -16% | -28%
COc1cccc([C@@H]2Oc3ccc(Br)cc3C[C@H]2OC(=O)NS(=O)(=O)c2ccc(F)cc2)c1 | nt | 6% | nt | nt | nt | nt
